The values that follow come from the supplement of paper PMC12067926.

A number with no mark means an inactive call.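 The calls were made as follows: active = growth AUC significantly below the DMSO wells by Dunnett test; inactive = the rest.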

The test system of this test is Carnobacterium 1 (Carnobacterium gallinarum). Description: relative growth (AUC of 72 h growth curve relative to DMSO control, dAUC) (ratio); higher = more growth (less inhibition), active = hit call of the paper. To be noted: 20 µM. On the procedure: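 Environmental bacterial isolates (Iceland stream sediment and Silwood Park soil) and whole stream-sediment communities were grown in LB from a 1:100 dilution with each pesticide at 20 µM (1% DMSO). A600 was read hourly for 72 h and the area under a spline-fitted growth curve (AUC) was computed. dAUC is the mean AUC of 3 biological replicates divided by the mean AUC of the DMSO controls. Significance was tested by Dunnett's test against the DMSO control.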
With `CCC(CC)Nc1c([N+](=O)[O-])cc(C)c(C)c1[N+](=O)[O-]`, the relative growth was 0.819. `O=C1C2(Cl)C3(Cl)C4(Cl)C(Cl)(Cl)C5(Cl)C3(Cl)C1(Cl)C5(Cl)C24Cl` (configuration not stated): the relative growth is 0.621. For `Cc1nc(N(C)C)nc(OC(=O)N(C)C)c1C`, the relative growth is 0.883. With `COC(=O)N(C(=O)N1CO[C@@]2(C(=O)OC)Cc3cc(Cl)ccc3C2=N1)c1ccc(OC(F)(F)F)cc1` the figure was 1.15; with `COc1ccc(-c2ccccc2)cc1NNC(=O)OC(C)C`, 0.828; with `CN(C)C(CSS(=O)(=O)O)CSS(=O)(=O)O`, 1.03. With `CCOCN(C(=O)CCl)c1c(C)cccc1CC` the figure was 1. In the case of `Fc1ccc([C@]2(Cn3cncn3)O[C@H]2c2ccccc2Cl)cc1` (racemic), the relative growth is 0.995.

With `O=C(O)CNCP(=O)(O)O`, the relative growth was 1.13. For `CCCN(CCOc1c(Cl)cc(Cl)cc1Cl)C(=O)n1ccnc1`, the relative growth was 1.08.

As for `CC(C)N1C(=O)c2ccccc2NS1(=O)=O`, the relative growth is 0.693. With `CNC(=O)Oc1cccc2ccccc12` the figure was 1.1; with `CNC(=O)Oc1cccc(/N=C/N(C)C)c1`, 0.892.

For the compound `O=C1c2ccccc2C(=O)N1SC(Cl)(Cl)Cl`, the relative growth is 1.03. Consider `O=C(NC(=O)c1c(F)cccc1F)Nc1ccc(Cl)cc1`, for which the relative growth was 0.911. For `CCc1nn(C)c(C(=O)NCc2ccc(Oc3ccc(C)cc3)cc2)c1Cl` the value was 1.19; for `Nc1c([N+](=O)[O-])ccc(Oc2ccccc2)c1Cl`, 0.792. As to `CCOCn1c(-c2ccc(Cl)cc2)c(C#N)c(Br)c1C(F)(F)F`, the relative growth is 1.16.

As for `COP(=S)(OC)SCN1C(=O)c2ccccc2C1=O`, the relative growth was 1.04. For `Cc1cc(C(C#N)c2ccc(Cl)cc2)c(Cl)cc1NC(=O)c1cc(I)cc(I)c1O` (configuration not stated) the value was 0.0215 (active); for `Oc1ccccc1-c1ccccc1`, 0.744; for `Clc1ccc(C(c2ccc(Cl)cc2)C(Cl)(Cl)Cl)cc1`, 1.1.

For `CC(C)OC(=O)C(C(=O)OC(C)C)=C1SCCS1`, the relative growth is 0.826.

In the case of `COCC(C)N(C(=O)CCl)c1c(C)csc1C` (configuration not stated), the relative growth is 0.859. With `O=C1C2CC=CCC2C(=O)N1SC(Cl)(Cl)Cl` (configuration not stated) the figure was 1.19. For `CCc1cc(C)cc(CC)c1-c1c(OC(=O)C(C)(C)C)n2n(c1=O)CCOCC2` the value was 1.01; for `CCCC(Cn1cncn1)c1ccc(Cl)cc1Cl` (configuration not stated), 1.13.
